Most compounds without a hit are left out; they make up all but 21% or so of the library.
Pf growth 48h: inhibits P. falciparum growth in the first generation, 48 h | 310,000 tested, 5.9% active | P. falciparum luciferase growth in erythrocytes, 48 h | Potency, µM (highest dose often 28.7 µM), inactives show top-dose activity change, negative = inhibition, actives largely listed as inhibitors; further: potency means the concentration at half of the fitted maximal effect; on the % scale 0 is the no-effect control and ±100 the full control effect
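Luciferase-expressing parasites in RBCs, 2% Hct / 0.1% parasitemia final; RPMI 1640 + 0.5% Albumax; 37 C, 5% CO2, one generation; luminescence read-out, lower signal = inhibition.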
HCV inh: HCV inhibition | 340,000 tested, 3.4% active | AID 651820 | Potency, µM (series often up to 41.8 µM), for inactives: top-dose activity change, negative = inhibition, actives largely listed as inhibitors | Huh7.5.1 HCVcc-Cre infection, luciferase reporter, 44 h; further: potency means the concentration at half of the fitted maximal effect; on the % scale 0 is the no-effect control and ±100 the full control effect
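Cells seeded at 1,000/well and cultured 4 h, then compounds added followed by HCVcc-Cre virus (~0.5 moi). After 44 h further culture, luciferase substrate was added, plates held 15 min at room temperature, and luminescence read for 15 sec.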
Pf growth 96h: P. falciparum growth inhibition at 96 hours; AID 504834; P. falciparum luciferase reporter growth, 96 h; 320,000 tested, 6.9% active; Potency, µM (series often up to 28.7 µM), for inactives: top-dose activity change, negative = inhibition, most hits filed as inhibitors; further: potency means the concentration at half of the fitted maximal effect; on the % scale 0 is the no-effect control and ±100 the full control effect
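Delayed-death screen, second-generation endpoint: infected erythrocytes, 2% hematocrit, 0.05% parasitemia final; 96 hours at 37 C, 5% CO2; luciferase detection reagent; luminescence decrease equals reduced growth.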
Shiga inhibitor: blocks Shiga toxin action in Vero cells; Vero cells, Shiga toxin protein synthesis inhibition reporter; inhibition, % at 38.7 µM; 290,000 tested, 9.2% active; AID 2315; in the data active means inhibition mostly above about 28%, no sharp cut-off; inactive means mostly below about 43%; further: 0% is about no effect
HCMV antiviral: human cytomegalovirus inhibition; HFF cells, HCMV-luciferase reporter, 72 h; active compounds read low; activity change, negative = inhibition, % at 57.5 µM; 410,000 tested, 4.5% active; in the data active means activity change below about -60%; inconclusive means no clear call, values can overlap the other calls; inactive means above about -39%; further: on the % scale 0 is the no-effect control and ±100 the full control effect
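Two-dose cell screen: HFF monolayers treated with compounds and infected with luciferase-expressing HCMV at 1 PFU/cell, 72 h at 37C, then lysed for luciferase measurement.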
Cycloheximide cs: affects cycloheximide protein synthesis inhibition readout, counter-screen | cell reporter, cycloheximide protein synthesis inhibition counterscreen | max response, % | 300,000 tested, 12% active | AID 2314; in the data active means max response mostly above about 13%, no sharp cut-off; inactive means mostly below about 14%; further: read at 38.3 µM for the half of the compounds with a filed dose; 0% is about no effect
The depositor's hits bear a star; i = inactive; ? = inconclusive; · = no result given; [ ] = dose if it differs, or a comment. Unless noted, the call rests on the fitted dose curve; in most records, active means well fitted inhibition curve with a large enough effect; inconclusive means small, poorly fitted or top-dose-only effect, or another doubt; inactive means no such curve, though single readings can be large or run the other way.

SMILES	Pf growth 48h	HCV inh	Pf growth 96h	Shiga inhibitor	HCMV antiviral	Cycloheximide cs
CN1C(=O)C[C@H](C(=O)O)[C@@H]1c1cccnc1	·	·	·	-10.5	·	-6.8
Cc1ccc(S(=O)(=O)Cc2nnnn2-c2ccccc2)cc1	-4.5%	5.9%	6.57µM*	-6.1	19.8	-3.5
CS(=O)(=O)CCNCc1nc(-c2ccc3ncnc(Nc4ccc(OCc5cccc(F)c5)c(Cl)c4)c3c2)cs1	·	·	·	26.2	·	-4.9
Cc1ccc(C)c(NC(=O)Cn2cnc3nc4c(cc3c2=O)CCCC4)c1	·	·	·	·	35.5	·
CN(Cc1ccccc1)S(=O)(=O)c1ccc2c(c1)NC(=O)CC(=O)N2	50.7%	3.0%	10.4µM*	-3.0	8.7	-1.4
CCOC(=O)[C@]12CCCC=C1N(Cc1ccccc1)C(=O)[C@H](CC(=O)N1CCCC1)C2	·	·	·	·	-4.9	·
Cc1ccccc1C(=O)NC(=S)N(Cc1ccccc1)c1ccccn1	·	9.5%	·	·	-1.7	·
Cc1cc(C(=O)Nc2ccccc2)nn1C(C)(C)C	206.5%	-2.9%	315.0%	67.1*	60.8	42.6*
Cc1ccc(-c2[nH]c3ccccc3c2SCCNC(=O)c2ccc(S(=O)(=O)N3CCOCC3)cc2)cc1	?	?	8.28µM*	-10.8	-19.4	2.2
O=S(=O)(c1ccc(-c2csc(=Nc3ccc(OC(F)(F)Cl)cc3)n2CCCO)cc1)N1CCCC1	·	·	·	·	-100.4*	·
Cc1ccc(-n2nnnc2SCC(=O)Nc2ccc3c(c2)OCCO3)cc1C	24.2%	-12.7%	?	9.2	42.7	6.7
Cc1nn(Cc2nnc(SCC(=O)Nc3ccc(Cl)cc3)n2C)c(C)c1[N+](=O)[O-]	-10.2%	?	-4.1%	18.9	16.6	-1.5
Cc1c(O)c(CN(C)C)cc2c1oc(=O)c1ccccc12	4.15µM*	-13.8%	2.08µM*	-17.4	-36.0	-2.6
CC(=O)Nc1ccc(OCC(O)Cn2c(C)nc3ccccc32)cc1 (stereo not given)	·	-13.1%	30.2%	-12.7	-6.3	9.1
Cc1cc2oc(C(=O)Nc3cccc(-c4nc5ccccc5o4)c3)c(C)c2cc1C	·	·	·	·	54.4	·
CN(C)C(CNC(=O)CCc1nc2cc(Cl)ccc2n(Cc2ccccc2)c1=O)c1ccccc1 (stereo not given)	9.28µM*	?	10.4µM*	·	?	·
O=C(CN1CCc2cc3c(cc2C1)OCCCO3)Nc1ccc(S(=O)(=O)N2CCCC2)cc1	?	-4.7%	13.1µM*	10.3	-9.5	-3.8
Cc1cc(OCC(=O)OCC(=O)N(C)c2c(N)n(Cc3ccccc3)c(=O)[nH]c2=O)ccc1Cl	1.8%	6.0%	30.1%	·	-12.3	·
CCOC(=O)c1ccccc1NC(=O)c1ccccc1SC	?	?	-16.3%	-8.1	-9.6	-1.8
COc1cccc(NC(=O)C2(C)CCN2Cc2ccc3ccccc3c2)c1 (stereo not given)	·	·	·	·	-17.4	·
O=C(NCc1ccco1)c1cc(-c2ccco2)on1	96.5%	-3.1%	16.7%	74.1*	62.7	30.8*
Cc1ccc(-c2noc(CNc3ccccc3)n2)cc1	156.7%	-14.3%	77.6%	64.2*	83.9	37.0*
COc1ccccc1[C@@H]1C(c2cccc(C)c2)=NN(c2ccccc2)[C@H]1C(=O)N1CCOC1=O	13.1µM*	2.5%	10.4µM*	2.9	-2.3	0.9
COc1ccc(NS(=O)(=O)c2cc(NC(=O)c3ccco3)ccc2N2CCCCC2)cc1	?	?	9.28µM*	17.3	-75.9*	7.6
CCN(CCO)C(=O)c1ccc2nc(Cc3ccc(OC)cc3)oc2c1	·	6.3%	·	·	23.5	·
SMILES	Pf growth 48h	HCV inh	Pf growth 96h	Shiga inhibitor	HCMV antiviral	Cycloheximide cs
CCC(=O)c1cc(F)c(N2CCN(C(=O)c3ccco3)CC2)cc1C	?	2.6%	?	45.2*	19.7	24.2*
O=C(NCCCC(NC(=O)OCc1ccccc1)C(=O)O)OCc1ccccc1 (stereo not given)	3.8%	6.5%	6.57µM*	-3.9	7.8	-1.8
O=c1[nH]c(C2CCN(S(=O)(=O)c3ccc(S(=O)(=O)NC4CC4)cc3)CC2)nc2c1nnn2Cc1cccc(F)c1	9.28µM*	11.8%	?	61.8	-39.8	-3.3
COc1ccccc1-c1ccc(SCc2ccc([N+](=O)[O-])cc2)nn1	?	?	?	25.6	-68.1*	23.7
CCOc1ccc2nc(SCC(=O)NCc3ccco3)sc2c1	8.28µM*	?	-5.7%	44.5	-6.9	18.3*
COc1cccc2cc(C(=O)OCC(=O)N3CC(C)OC(C)C3)c(=O)oc12 (stereo not given)	·	3.7%	·	·	-28.3	·
NC(=O)C1CCN(Cc2nc(-c3cccs3)no2)CC1	20.8%	7.6%	24.7%	5.1	23.7	9.7
CCC(=O)N1CCc2cc(Br)cc(S(=O)(=O)N3CCCCC3CC)c21 (stereo not given)	1.04µM*	-23.6%	?	-6.6	10.3	-3.6
Cc1csc(SCC(=O)Nc2nccs2)n1	-2.3%	?	-2.0%	·	21.7	·
O=c1c2ccccc2nc(/C=C/c2cccc([N+](=O)[O-])c2)n1CCCO	·	-11.6%	·	·	?	·
Cc1cc(NC(=O)c2cc(-c3ccc(Cl)c(Cl)c3)on2)n(-c2ccccc2)n1	·	·	·	·	6.4	·
O=c1[nH]c2ccccc2n1CCCN1CCC(n2c(=O)[nH]c3cc(Cl)ccc32)CC1	10.7µM*	?	4.78µM*	13.0	-78.5*	4.0
Cc1ccc(S(=O)(=O)Nc2ccsc2C#N)cc1	-19.7%	15.4%	52.8%	-6.0	43.1	-3.6
COc1cccc(Cn2c(CNS(=O)(=O)c3ccc(F)c(Cl)c3)nc3cccnc32)c1	·	·	·	·	-13.8	·
Cc1ccc(-c2nnnn2CS(=O)(=O)c2ccccc2)cc1	21.1%	21.7%	17.6%	19.7	4.0	19.2*
Cc1ccc(-c2nonc2NC(=O)c2ccco2)cc1C	·	·	·	·	-13.8	·
CCCNC(=S)N1CCC(C(=O)c2ccc(OC)cc2)CC1	-1.1%	?	?	-11.1	-21.9	-2.2
CCOC(=O)c1cccc(NS(=O)(=O)c2c(C)[nH]c(=O)[nH]c2=O)c1	?	10.0%	5.6%	15.4	20.7	-4.4
Cc1ccc(Cn2c(=O)n(-c3cc(C)cc(C)c3)c(=O)c3oc4ccccc4c32)cc1	·	·	·	·	2.1	·
Cc1c(Cl)cccc1N(Cc1ccc(C(=O)O)cc1)S(=O)(=O)c1ccccc1	-10.3%	2.0%	26.1%	-12.2	-13.9	-4.9
COCc1cc(C)nc2sc(C(=O)Nc3ccc(OC)cc3)c(N)c12	59.4%	?	?	84.5	24.1	28.6*
COc1cccc(N2CCN(C(=O)c3cc4c(=O)n(Cc5cccs5)ccc4nc3C)CC2)c1	·	·	·	·	2.0	·

Compound activity (PubChem)
